# In all, about 1,600 compounds were measured (“plate-normalized OD600 growth (mean of duplicates)”: median about 0.31, lowest 2% from about 0.23 on). This excerpt belongs to a sample that is enriched for the lowest values.
# Test system: Escherichia coli BW25113
# Assay: plate-normalized OD600 growth (mean of duplicates) (OD600 (normalized)); higher = more growth (less inhibition)
# Details: 10 µM
# Procedure: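 E. coli BW25113 in LB (100 µl, 96-well, no shaking) was exposed to 10 µM of each compound (here the ChemBridge subset of a ~30,000-member library) and grown at 37°C for 24 h or 15°C for 48 h, in duplicate. Growth was read as OD600 and the duplicate ODs were normalized across screening plates to correct plate-to-plate variation.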
Structure (SMILES),"plate-normalized OD600 growth (temperature: 15°C, 48 h)","plate-normalized OD600 growth (temperature: 37°C, 24 h)"
O=C(/C=C/c1ccc(-c2cc(Cl)ccc2Cl)o1)c1ccco1,0.25,0.612
O=Cc1ccc(-c2ccc(Cl)c(C(=O)O)c2)o1,0.268,0.622
Cc1nc(-c2ccccc2)cc(N2CCCC2)n1,0.253,0.616
N#C/C(=C\c1ccc(Br)o1)c1nc(-c2ccccc2)cs1,0.246,0.6
COc1ccc(NC(=O)c2ccccc2Br)c(OC)c1,0.258,0.615
NC1CCCc2c1[nH]c1ccc([N+](=O)[O-])cc21 (centres undefined),0.173,0.552
Cc1nnc(Sc2ccc(C=O)o2)s1,0.227,0.604
COc1ccccc1N1C(=O)CC(N2CCN(c3ccc([N+](=O)[O-])cc3)CC2)C1=O (centres undefined),0.282,0.637
CCN(CC)CCN(C)C/C=C/c1ccccc1,0.208,0.608
O=C(c1ccc([N+](=O)[O-])o1)N1CCN(c2cccc(Cl)c2)CC1,0.212,0.611
CC(C)(C)c1ccccc1OCCCCSC#N,0.209,0.619
O=C(c1cccnc1)N1CCN(C(=O)c2ccco2)CC1,0.24,0.631
Brc1ccc(CN2CCN(c3ccccn3)CC2)cc1,0.267,0.614
OC(COc1ccc(C23CC4CC(CC(C4)C2)C3)cc1)CN1CCOCC1 (centres undefined),0.243,0.592
CCSC1=C(C#N)C(c2ccc(Cl)cc2Cl)CC(=O)N1 (centres undefined),0.255,0.65
CC(C)(C)NC(=O)c1ccccc1C(=O)NC(C)(C)C,0.263,0.63
Cc1cccc(N2C(=O)CC(N3CCN(Cc4ccccc4)CC3)C2=O)c1 (centres undefined),0.254,0.616
C=CCNC(=O)c1ccc(CN2CCc3ccccc3C2)cc1,0.217,0.6
C=CCSc1nc(N)c(C#N)c(CC)c1C#N,0.239,0.605
COc1cc2c(cc1OC)C(c1cc(OC)c(OC)c(OC)c1)N(C)CC2 (centres undefined),0.244,0.624
O=C(Nc1ccc(F)cc1F)c1cccc(Br)c1,0.259,0.605
c1ccc(CCN2CCC(N3CCOCC3)CC2)cc1,0.239,0.618
C/C=C(\C)CN1CCN(CCOCCO)CC1,0.269,0.664

Structure (SMILES),"plate-normalized OD600 growth (temperature: 15°C, 48 h)","plate-normalized OD600 growth (temperature: 37°C, 24 h)"
COc1cccc(-c2nc(Cc3ccc(Cl)cc3)no2)c1,0.253,0.601
Cc1ccc(C(C)NC(=O)c2ccccc2)c(C)c1 (centres undefined),0.267,0.619
COc1ccccc1NS(=O)(=O)c1ccc(Cl)cc1,0.256,0.651
CCOc1ccc(-c2ncnn2-c2ccc([N+](=O)[O-])cc2)cc1,0.222,0.625
NS(=O)(=O)c1ccc(-c2ccc(C=O)o2)cc1,0.227,0.612
CC(=O)N1CCC(NC2CCCCCC2)CC1,0.269,0.62
COc1cc2c(cc1NC(=O)C(Cl)Cl)oc1ccccc12,0.232,0.619
Cc1cc(=O)[nH]c2ccc([N+](=O)[O-])cc12,0.244,0.609
CC(=O)Nc1ccc(-c2cc(-c3ccc(NC(C)=O)cc3)nc(-c3ccccc3)n2)cc1,0.246,0.587
COc1ccc(Nc2nc(-c3ccc(F)cc3F)cs2)cc1,0.251,0.633
CCOc1ccc(Nc2nc(-c3ccc(C)c(C)c3)cs2)cc1,0.248,0.605
Cc1ccc(-c2csc(Nc3ccc(F)cc3)n2)cc1C,0.218,0.604
Fc1ccccc1OCCCCN1CCCCC1,0.214,0.61
COc1cc(CN2CCSCC2)c([N+](=O)[O-])cc1OC,0.23,0.6
COc1ccc(Cc2ccc(OC)c(N)c2)cc1N,0.254,0.632
CN1CCCN(Cc2ccc([N+](=O)[O-])o2)CC1,0.258,0.607
O=C(O)c1ccc2c(c1)C(=O)N(c1c[nH]c(=O)[nH]c1=O)C2=O,0.239,0.592
O=[N+]([O-])c1ccc2[nH]c3c(c2c1)CCCC3NC1CCN(CCc2ccccc2)CC1 (centres undefined),0.249,0.578
O=c1[nH]c2nonc2nc1Nc1ccccc1,0.245,0.603
O=C1CCCc2c1nn(-c1ccccc1)[n+]2[O-],0.249,0.618
CCn1c(C)c(C=O)c2cc([N+](=O)[O-])ccc21,0.223,0.608
CCOc1cc(/C=C(\C#N)c2nc(-c3ccc(OC)cc3)cs2)ccc1O,0.262,0.615
NS(=O)(=O)c1ccc(NC(=O)c2ccccc2Cl)cc1,0.24,0.604

Structure (SMILES),"plate-normalized OD600 growth (temperature: 15°C, 48 h)","plate-normalized OD600 growth (temperature: 37°C, 24 h)"
O=[N+]([O-])c1ccccc1/C=C/CN1CCCCC1CO (centres undefined),0.264,0.63
Cc1cc(NO)nc(-c2ccc(Br)cc2)n1,0.221,0.622
CC(=O)Nc1ccc2oc(-c3cccc(I)c3)nc2c1,0.235,0.614
Clc1ccccc1N1CCN(Cc2ccc(Br)o2)CC1,0.245,0.606
COc1ccc(-c2cc(=O)n(CCC#N)[nH]2)cc1,0.266,0.622
CCCCOc1ccc(C2(C)CC(=O)NC2=O)cc1 (centres undefined),0.258,0.634
Cc1c(C(=O)NC2CCCC2)cccc1[N+](=O)[O-],0.252,0.636
Cc1ccccc1C(=O)N1CCCCC1CO (centres undefined),0.294,0.624
C=CCSc1nc(O)c(CC)c(=O)n1-c1ccccc1,0.233,0.62
O=C1CC(N2CCOCC2)C(=O)N1c1ccc(I)cc1 (centres undefined),0.257,0.645
Fc1ccc(CN2CCN(c3ccccn3)CC2)c(F)c1,0.244,0.601
O=C(Nc1ccncc1)c1ccc(Cl)cc1Cl,0.263,0.623
CCCC(=O)NC(c1ccccc1)c1ccccc1,0.265,0.637
CCOc1ccc(Br)cc1/C=C(\C#N)c1nc2ccccc2[nH]1,0.255,0.657
COCc1cc(C)nc(NN)c1C#N,0.258,0.622
CC1(C)CC(=O)C=C(Nc2ccc(F)c(F)c2)C1,0.247,0.617
Cc1nc(N)nc(OCC(F)(F)C(F)F)c1Br,0.221,0.604
Cc1ccc2nc(/C(C#N)=C\c3ccco3)[nH]c2c1,0.242,0.599
CC(Nc1cc(=O)n(C)c(=O)[nH]1)c1ccccc1 (centres undefined),0.254,0.611
O=C(O)CCC(=O)Nc1ccc(-c2nc3ccccc3[nH]2)cc1,0.247,0.602
CC(=O)Nc1ccc(S(=O)(=O)N2CCCC(CO)C2)cc1 (centres undefined),0.29,0.63

# — the supplement of paper PMC4371806
